Laboratory results taken from PubChem BioAssay AID651642 (Sanford-Burnham Center for Chemical Genomics, 2012).
Activity calls are given as the source filed them.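 How the source made its calls: active means average half-effect concentration of 10 µM or less in every one of the four cell panels; inactive means the rest.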

Each compound was assayed on HL-1 (assay: cardiomyocyte survival under oxidative or metabolic stress – cell-based, panel, H9c2 and HL-1, H2O2, 2-deoxyglucose, ATP luminescence, SAR follow-up (AID 651642)). Conditions: H9c2/HL-1 cardiomyocyte 2-deoxyglucose damage, mean of runs, with 2-deoxyglucose.

SMILES | outcome
COc1cc(-c2cc(C(=O)Nc3cccc(C(C)=O)c3)c3cc(F)ccc3n2)cc(OC)c1OC | inactive
COc1ccc2c(c1OC)C(=O)N1c3ccccc3C(=O)N(Cc3ccc(C)cc3C)C21 (configuration not stated) | inactive
COc1ccc2c(c1OC)C(=O)N1c3ccccc3C(=O)N(Cc3ccccc3Br)C21 (configuration not stated) | inactive
COc1cccc(CNC(=O)CNC(=O)c2cc(-c3cc(OC)c(OC)c(OC)c3)nc3ccccc23)c1 | inactive
COc1cc(-c2cc(C(=O)NCC(=O)Nc3cccc(C(C)=O)c3)c3ccccc3n2)cc(OC)c1OC | active
CCOC(=O)c1cccc(NC(=O)CNC(=O)c2cc(-c3cc(OC)c(OC)c(OC)c3)nc3ccc(F)cc23)c1 | active
COc1cc(-c2cc(C(=O)Nc3cccc(C(C)=O)c3)c3ccc(Cl)cc3n2)cc(OC)c1OC | inactive
COc1ccc2nc(-c3cc(OC)c(OC)c(OC)c3)cc(C(=O)NCC(=O)Nc3ccc(C(C)=O)cc3)c2c1 | active
CCOC(=O)c1cccc(NC(=O)c2cc(-c3cc(OC)c(OC)c(OC)c3)nc3ccc(C)cc23)c1 | inactive
COc1cc(-c2cc(C(=O)NCC(=O)Nc3ccc(C(C)=O)cc3)c3cc(F)ccc3n2)cc(OC)c1OC | inactive
CCOC(=O)c1ccccc1NC(=O)c1cc(-c2cc(OC)c(OC)c(OC)c2)nc2ccccc12 | inactive
CCOC(=O)c1cccc(NC(=O)c2cc(-c3cc(OC)c(OC)c(OC)c3)nc3c(Cl)cccc23)c1 | inactive
CCOC(=O)c1cccc(NC(=O)c2cc(-c3cc(OC)c(OC)c(OC)c3)nc3ccc(OC)cc23)c1 | inactive
COc1cc(-c2cc(C(=O)Nc3cccc(C(C)=O)c3)c3cccc(Cl)c3n2)cc(OC)c1OC | inactive
COc1ccc2c(c1OC)C(=O)N1c3ccccc3C(=O)N(Cc3cccc(Cl)c3Cl)C21 (configuration not stated) | active
CCNC(=O)c1cccc(NC(=O)c2cc(-c3cc(OC)c(OC)c(OC)c3)nc3ccccc23)c1 | active

SMILES | outcome
CCOC(=O)c1cccc(NC(=O)CNC(=O)c2cc(-c3cc(OC)c(OC)c(OC)c3)nc3ccc(OC)cc23)c1 | active
COc1ccc2c(c1OC)C(=O)N1c3ccccc3C(=O)N(Cc3ccccc3Cl)C21 (configuration not stated) | active
COc1cc(-c2cc(C(=O)NCC(=O)O)c3ccccc3n2)cc(OC)c1OC | inactive
COc1cc(-c2cc(C(=O)NCC(=O)Nc3cccc(C(C)=O)c3)c3cc(C)ccc3n2)cc(OC)c1OC | inactive
COc1ccc2c(c1OC)C(=O)N1c3ccccc3C(=O)N(Cc3ccc(C)cc3)C21 (configuration not stated) | inactive
CCOC(=O)c1cccc(NC(=O)c2cc(-c3cc(OC)c(OC)c(OC)c3)nc3ccc(Br)cc23)c1 | inactive
COC(=O)CNC(=O)c1cc(-c2cc(OC)c(OC)c(OC)c2)nc2ccccc12 | inactive
COc1cc(-c2cc(C(=O)NCC(=O)Nc3ccc(C(C)=O)cc3)c3ccccc3n2)cc(OC)c1OC | inactive
COc1ccccc1CN1C(=O)c2ccccc2N2C(=O)c3c(ccc(OC)c3OC)C12 (configuration not stated) | active
COc1ccc2nc(-c3cc(OC)c(OC)c(OC)c3)cc(C(=O)Nc3cccc(C(C)=O)c3)c2c1 | inactive
CCOC(=O)c1cccc(NC(=O)c2cc(-c3cc(OC)c(OC)c(OC)c3)nc3ccc(Cl)cc23)c1 | inactive
COc1cc(-c2cc(C(=O)Nc3cccc(C(C)=O)c3)c3cc(C)ccc3n2)cc(OC)c1OC | inactive
COc1cc(-c2cc(C(=O)Nc3cccc(C(N)=O)c3)c3ccccc3n2)cc(OC)c1OC | inactive
COc1cc(-c2cc(C(=O)Nc3cccc(C(=O)NCc4ccccc4)c3)c3ccccc3n2)cc(OC)c1OC | active
COc1cc(-c2cc(C(=O)Nc3cccc(C(=O)Nc4ccccc4)c3)c3ccccc3n2)cc(OC)c1OC | active
COc1ccc2c(c1OC)C(=O)N1c3ccccc3C(=O)N(Cc3cccc(Br)c3)C21 (configuration not stated) | active
